Screening results as filed in PubChem.
Shown are actives, neighbours in structure and some others; about 3.4% of the full set was active somewhere.
esBAF inh: Bmi1 luciferase reporter increase in mESCs, primary screen, esBAF inhibitor project, mouse ES cells, Bmi1 luciferase knock-in, single point; reporter increase, % at 12.5 µM; 24 h; 100% = twice the neutral-well signal; 350,000 compounds, 2% hits; AID 602393, 2012; in the data active means activation above about 40%;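 further: 0% = median of the plate's neutral control wells and 100% = double that signal; a rise in the Bmi1 reporter signal indicates esBAF inhibition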
HSF1 activator: HSF-1 activators, primary screen, NIH3T3-HGL cells, MG132 stress, luminescence, single point; NIH3T3-HGL HSF-1 luciferase reporter, 8 h; 100% = twice DMSO control signal; activation, % at 9 µM; 300,000 compounds, 1.7% hits; AID 504408, 2011;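 active means mean replicate activation of at least 50% with a set share of replicates each reaching 50%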;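 further: 0% = median of the neutral control wells and 100% = twice that signal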
Vif imaging: HIV Vif self-association inhibitors, primary screen, imaging, HEK293T, single point | HEK293T cells, Vif self-association by quenched fluorescence, 24 h | inhibition, % at 7.49 µM | 340,000 compounds, 0.35% hits | AID 602346, 2012; in the data active means inhibition above about 50%, passing the limit was not always enough
HSF1 inh: HSF1 inhibitors in luciferase reporter cells, primary screen, cell-based, NIH3T3, luminescence; NIH3T3-HGL HSE-luciferase, MG132-induced, luminescence 8 h; active compounds read low; activity change, negative = inhibition, % at 7.5 µM (by protocol); 300,000 compounds, 0.77% hits;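 active means more than half of replicate wells show activity change below -50%, luminescence cut by over half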;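 further: luciferase reports HSF-1 transcriptional activity via heat shock element; 0% = median of DMSO wells and -100% = zero luminescence signal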
esBAF Ring1 qPCR: Ring1 mRNA increase in mouse ESCs, confirmation, esBAF inhibitor project, cell-based, mouse ESC, RT-qPCR, cherry-pick; AID 743176, 2013; mouse ESC E14, Ring1 mRNA RT-qPCR fold change; shares compounds with esBAF inh; 550 tested, under 10 active; fold change at 33 µM;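 active means Ring1 gene expression raised more than 2-fold over untreated cells in both replicates at either tested dose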;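 further: Ring1 transcript normalised to actin housekeeping signal by TaqMan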
Fgf4 repress: Fgf4 mRNA decrease in mouse ESCs, confirmation, esBAF inhibitor project, cell-based, mouse ESC, RT-qPCR, cherry-pick | shares compounds with esBAF inh | mouse ESC E14, Fgf4 mRNA qPCR fold change; active compounds read low | Fgf4 expression fold change at 33 µM | 550 compounds, 4% hits;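 active means Fgf4 expression under 0.8 fold of control in both repeat measurements at one or both tested doses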;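 further: Fgf4 transcript normalised to actin in duplex TaqMan qPCR; cells exposed to compound for 24 h before lysis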
esBAF Bmi1 qPCR: esBAF inhibition via Bmi1 de-repression, confirmation, cell-based, RT-qPCR, mouse ESC, single point, cherry-pick; shares compounds with esBAF inh; mouse ESE14 ES cells, Bmi1 mRNA qPCR fold; active compounds read high; fold change at 33 µM; 550 tested, under 10 active;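 active means Bmi1 expression fold change above 6 at either tested concentration, seen in replicate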;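 further: higher fold means more Bmi1 de-repression and stronger esBAF inhibition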
A549 cytotox: A549 cell cytotoxicity, cytotoxicity control, plate reader, single point, cherry-pick; AID 743188, 2013; 550 tested, under 10 active; shares compounds with esBAF inh; cell viability change % (negative = cytotoxic), % at 25 µM, hits read low; call rule not given here
HepG2 cytotox SP: HepG2 cell cytotoxicity, cytotoxicity control, plate reader, single point, cherry-pick | 550 compounds, 4% hits | activity change, negative = inhibition, % at 25 µM | active compounds read low | shares compounds with esBAF inh; in the data active means activity change below about -50%
HEK293 cytotox SP: HEK293 cell cytotoxicity, cytotoxicity control, plate reader, single point, cherry-pick; shares compounds with esBAF inh; activity change, negative = inhibition, % at 25 µM, hits read low; 550 compounds, 3% hits; in the data active means activity change below about -38%, passing the limit was not always enough
An asterisk follows results filed as active; ? = inconclusive; / = not tested or not shown.

SMILES	esBAF inh	HSF1 activator	Vif imaging	HSF1 inh	esBAF Ring1 qPCR	Fgf4 repress	esBAF Bmi1 qPCR	A549 cytotox	HepG2 cytotox SP	HEK293 cytotox SP
O=C(O)c1ccc2noc(-c3ccccc3)c2c1	82*	26	2	2	1.1	?	1.5	3	9	2
CCCC#Cc1ccc2c(c1)O[C@@H](CN(C)C(=O)CC1CC1)[C@H](C)CN([C@H](C)CO)S2(=O)=O	1	/	/	/	/	/	/	/	/	/
CCC(C)c1ccc(NC(=O)C2CC2)cc1 (stereo unspecified)	74*	-54	/	-43	1.1	0.84	1.7	-13	-10	-4
C[C@@H]1CCCCO[C@@H](CN(C)S(=O)(=O)c2cccs2)[C@@H](C)CN([C@H](C)CO)C(=O)c2cc(NS(=O)(=O)c3cn(C)cn3)ccc2O1	-16	/	/	/	/	/	/	/	/	/
O=C(COc1ccc(/C=N/NC(=O)c2cc3ccccc3o2)cc1Br)Nc1ccccc1	?	49	/	25	0.86	?	5.1	-121*	-75*	-121*
OC(c1ccc(Cl)c(Cl)c1)c1ncc(-c2ccc(Cl)cc2)[nH]1 (stereo unspecified)	-10	/	4	/	/	/	/	/	/	/
C[C@@H]1CN([C@H](C)CO)C(=O)c2cccc(NC(=O)c3cnccn3)c2O[C@H]1CN(C)S(=O)(=O)c1ccccc1	1	/	/	/	/	/	/	/	/	/
